Measurements published in PubChem BioAssay (NCI).
Compounds without any hit were thinned out: in the full panel of roughly 79,000, 15% have a hit. Unmarked numbers belong to inactive results. Active and inactive are the calls of the source. No stated cut-off is given here; in the data, active means growth inhibition above about 70%; inactive means the rest.

Experiment: NCI Yeast Anticancer Drug Screen. Data for the sgs1 strain (AID 173);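 further: 0% = growth of vehicle-only control cultures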
Conditions: S. cerevisiae sgs1 mutant, hits give high values
Experimental: Growth inhibition of yeast strains with defined genetic alterations is measured as a screen for potential anti-cancer activity. Selected strains with alterations in DNA damage repair or cell cycle control were exposed to compounds and growth inhibition was measured relative to vehicle treated controls. The strain used in this assay is sgs1

| SMILES | growth inhibition (at 1.2 µM) | growth inhibition (at 3.7 µM) | growth inhibition (at 11.0 µM) | growth inhibition (at 33.0 µM) | growth inhibition (at 100.0 µM) |
| --- | --- | --- | --- | --- | --- |
| CCC(=O)OC1CCn2c1nc1c2C(=O)C(C)=C(N2CC2)C1=O (stereo not given) | 14% | 30% | 37% | 55% | 80% (active) |
| C[C@]12CC[C@H](O)CC1=CC[C@@H]1[C@@H]2CC[C@]2(C)C(=O)CC[C@@H]12 | -75% | -56% | -65% | 77% (active) | 97% (active) |
| C[C@]12CCC(=O)C=C1CC[C@@H]1C2CC[C@@]2(C)C1CC[C@@H]2OC(=O)C12OC1CCC2=O (stereo not given in full) | 18% | 24% | 57% | 95% (active) | 96% (active) |
| COC(=O)C1c2cc3c(c(O)c2C(O)CC1(C)O)C(=O)c1c(O)cc2c(c1C3=O)OC1OC2(C)C(O)C(N(C)C)C1O (stereo not given) | -1% | 9% | 40% | 71% (active) | 87% (active) |
| Cc1cc[n+](C2=C(Nc3cccc(C(F)(F)F)c3)C(=O)c3ccccc3C2=O)cc1 | 0% | -1% | 0% | 3% | 16% |
| O=C1OC2C(O1)C1(Cl)C(Cl)=C(Cl)C2(Cl)C1(Cl)Cl (stereo not given) | -1% | 0% | 0% | 0% | 1% |
| Cc1cccc(NC(=O)CBr)c1 | 9% | 55% | 99% (active) | 99% (active) | 99% (active) |
| Cc1c([N+](=O)[O-])oc2ccc3ccccc3c12 | 49% | 69% | 78% (active) | 86% (active) | 89% (active) |
